This note sets out measurements from PubChem BioAssay (NCATS).

The test system of test [1] is NIH3T3. In words: Cytotoxic Profiling of Annotated Libraries Using Quantitative High-Throughput Screening (AID 1296008). The note with it: Five cell lines viability, CellTiter-Glo ATP luminescence, 48-72 h; max response: stronger effect = lower value. The method in brief:
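Compounds were pin-transferred onto cells and incubated 48 or 72 hr at 37 degree Celsius, 95% humidity. CellTiter-Glo was added, plates sat 10 min at room temperature, then ATP-coupled luminescence was imaged as the viability read-out.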

A further test has as its system HACAT. Description: qHTS assay to identify novel small-molecules to repurpose for Merkel cell carcinoma treatment (AID 1296009). Conditions: MCC and control cell lines, CellTiter-Glo viability, 72 h; at 44.8 µM (top of the series) unless noted. The procedure, abridged: (§1)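 qHTS format: cells treated with library compounds in DMSO across 8 (NPC) or 11 (MIPE) concentrations. Readout after 72 hr at 37 degree celsius was CellTiter-Glo luminescence.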

The test system of a further test is MCC-13. Described as above. The note with it: MCC and control cell lines, CellTiter-Glo viability, 72 h; series mostly up to 46 µM. The procedure, abridged:
as §1

The subject of the next test is MKL-1. Described as above. Conditions: MCC and control cell lines, CellTiter-Glo viability, 72 h; series mostly up to 46 µM. The method in brief: as §1
A further test concerns MKL-2. The test is described as above. The note with it: MCC and control cell lines, CellTiter-Glo viability, 72 h; series mostly up to 46 µM. The procedure, abridged:
as §1

The next test deals with WaGa. Described as above. Conditions: MCC and control cell lines, CellTiter-Glo viability, 72 h; series mostly up to 46 µM. The procedure, abridged:
as §1

For the next test, the system named is UISO. Described as above. Conditions: MCC and control cell lines, CellTiter-Glo viability, 72 h; series mostly up to 46 µM. The procedure, abridged: as §1
A further test concerns MCC-26. The description is as above. Conditions: MCC and control cell lines, CellTiter-Glo viability, 72 h; series mostly up to 46 µM. The procedure, abridged: as §1
The next test concerns HEK293T. The test is described as above. Conditions: MCC and control cell lines, CellTiter-Glo viability, 72 h; at 44.8 µM (top of the series). The procedure, abridged: as §1
In test [2] the test system is NIH3T3. The test is described as above. Conditions: MCC and control cell lines, CellTiter-Glo viability, 72 h; at 44.8 µM (top of the series) unless noted. The method in brief:
as §1

Each structure is given as a SMILES string. Where “and” joins values, the source holds several entries; their conditions need not be identical. Equal entries are not always repeated. Records with an inconclusive call do not appear. Unmarked numbers belong to inactive results. Calls of active or inactive are those of the source. Calls follow the shape of the dose curve; as a rule, active = well fitted inhibition curve with a large enough effect; inconclusive = small, poorly fitted or top-dose-only effect; inactive = flat fitted curve, though single readings scatter.
% is scaled to controls: 0 for no effect and ±100 for the full control effect; potency is read from the fitted curve at half-maximal effect.
Also: nearly all actives have a fitted effect of over 60% in size.

With `CS(=O)(=O)N(Cc1ccco1)CC(O)Cn1c2ccccc2c2ccccc21` (stereo unspecified), the max response in the test on NIH3T3 [1] is -17.4% and 0.438%. Moreover, the molecule was called inactive with HACAT. Besides, the Potency entry in the test on MCC-13, in the test on MKL-1, in the test on MKL-2 and with WaGa was “inactive” each time.

In the case of `CCc1ccc(OCc2ccccc2C(=O)Nc2ccc3nc(C)cc(N)c3c2)cc1`, the figures for the Potency with NIH3T3 [1] and in the test with MCC-13 were 9.35 µM (active) and 18.7 µM (active), respectively.

In the case of `C=C1C(=O)OC2C=C(C)CCC=C(C)CCC12` (stereo unspecified), the max response with NIH3T3 [1] is 0.3%. The molecule was called inactive with HACAT. Further, the Potency entry with MCC-13, with MKL-1 and in the test with UISO was “inactive” each time.

Take `CC[C@]1(O)C[C@@H]2CN(CCc3c([nH]c4ccccc34)[C@@](C(=O)OC)(c3cc4c(cc3OC)N(C)[C@H]3[C@@](O)(C(=O)OC)[C@H](OC(C)=O)[C@]5(CC)C=CCN6CC[C@]43[C@@H]65)C2)C1`: the Potency is 0.335 µM (active) with NIH3T3 [1]; 119 nM (active) and 1.19 µM (active) with MCC-13; 75 nM (active) and 168 nM (active) with MKL-1; 75 nM (active) and 150 nM (active) with MKL-2; 0.237 µM (active) in the test with UISO; 26.6 nM (active) and 75 nM (active) in the test on WaGa. The call in the test on HACAT was inactive.

On to `CC1(C)S[C@H]2[C@H](NC(=O)[C@@H](N)c3ccc(O)cc3)C(=O)N2[C@@H]1C(=O)O`, for which the max response in the test with NIH3T3 [1] is 4.61%. The result in the test on HACAT was inactive. In addition, the Potency result in the test with MCC-13, in the test on MCC-26 and with UISO was “inactive” throughout. The Potency is 4.18 µM (active) in the test with MKL-2 and 2.64 µM (active) in the test with WaGa.

Consider `O=C(OCC#CCSc1nnc(-c2cccc3ccccc23)o1)c1cc2ccccc2s1`, for which the outcome in the test on NIH3T3 [1], in the test with HEK293T and in the test with NIH3T3 [2] was inactive. Also, the Potency entry in the test with MCC-13, with MCC-26, with MKL-1, in the test with MKL-2, with UISO and in the test with WaGa was “inactive” each time.

In the case of `O=C(O)C(O)Cc1ccc(O)c(O)c1` (stereo unspecified), the max response with NIH3T3 [1] was -0.893%. Further, the result in the test with HEK293T was inactive. Also, the Potency entry in the test on MCC-13, in the test with MCC-26, in the test on MKL-1, in the test with MKL-2, in the test with UISO and with WaGa was “inactive” in each case.

Regarding `O=C1NC(=O)C(=Cc2ccc3c(c2)OC(F)(F)O3)S1`, the max response in the test on NIH3T3 [1] is -19.2%. In addition, the Potency result in the test with MCC-13, in the test with MCC-26, in the test with MKL-1, in the test with MKL-2 and in the test with UISO was “inactive” in each case.

On to `CC(C)C(C)C=CC(C)C1CCC2C3=CC=C4CC(O)CCC4(C)C3CCC21C` (stereo unspecified), for which the max response in the test on NIH3T3 [1] was -6.24%. For the same molecule, the Potency result with MCC-13, in the test with MCC-26, in the test with MKL-1, in the test on MKL-2, in the test on UISO and in the test on WaGa was “inactive” throughout.

`CC[C@]1(O)C[C@@H]2CN(CCc3c([nH]c4ccccc34)[C@@](C(=O)OC)(c3cc4c(cc3OC)N(C=O)[C@@H]3C45CCN4CC=C[C@](CC)([C@H]45)[C@@H](OC(C)=O)[C@]3(O)C(=O)OC)C2)C1` (stereo partly specified): in the test on NIH3T3 [1], the max response was -0.0535%. Further, the Potency result with MCC-13, in the test with MCC-26 and with MKL-1 was “inactive” throughout.

For the molecule `O=C(Nc1cc(Cl)cc2c1[nH]c1cnccc12)c1cccnc1`, in the test on NIH3T3 [1], the max response was 2.41%. Moreover, the Potency result in the test with MCC-13, with MCC-26, with MKL-1, in the test with MKL-2, with UISO and with WaGa was “inactive” throughout.

Regarding `COc1ccc2c(Oc3ccc(NC(=O)c4c(C)n(CC(C)(C)O)n(-c5ccccc5)c4=O)nc3)ccnc2c1`, the Potency in the test with NIH3T3 [1] was 3.66 µM (active). Besides, the Potency entry in the test with MCC-13, in the test with MCC-26, in the test with MKL-1, with MKL-2, in the test on UISO and with WaGa was “inactive” throughout.

With `CCn1c(C(=O)N(C2CC2)C2CC2)cc2c3c(ncn3C)c(Nc3cc(C)n(C)n3)nc21`, the Potency in the test on NIH3T3 [1] was 23.5 µM (active). Moreover, the Potency entry in the test with MCC-13, in the test on MCC-26, in the test with MKL-1, in the test on MKL-2, in the test with UISO and in the test with WaGa was “inactive” each time.

In the case of `COc1ccc(-c2cc(=O)c3c(O)cc(O)cc3o2)cc1O`, in the test with NIH3T3 [1], the max response was -2.97%. Also, the Potency result with MCC-13, with MCC-26, in the test with MKL-1 and in the test on MKL-2 was “inactive” throughout.

Turning to `COc1ccc(Cc2ccc(NC(N)=O)cc2)cc1-c1cccc(Cl)c1`, in the test on NIH3T3 [1], the max response is -1.6%. The Potency result in the test with MCC-13, in the test with MCC-26, in the test on MKL-1, in the test with MKL-2, in the test with UISO and in the test with WaGa was “inactive” in each case.

Consider `O=C(NCCN1CCOCC1)c1ccc(Cl)cc1`, for which, in the test on NIH3T3 [1], the max response was 4.53%. Moreover, the Potency result with MCC-13, with MCC-26, in the test with MKL-1, with MKL-2, in the test on UISO and with WaGa was “inactive” throughout.

In the case of `Cc1nnc(C(C)C)n1C1C[C@H]2CC[C@@H](C1)N2CC[C@H](NC(=O)C1CCC(F)(F)CC1)c1ccccc1` (stereo partly specified), the call in the test on NIH3T3 [1] and in the test on NIH3T3 [2] was inactive. For the same molecule, the Potency entry with MCC-13, in the test with MCC-26, with MKL-1, in the test on MKL-2, in the test on UISO and in the test with WaGa was “inactive” each time.

On to `COc1ccc(-n2c(C)c([N+](=O)[O-])c3ccc(O)cc32)cc1`, for which the max response in the test with NIH3T3 [1] was 4.92%. The Potency entry in the test on MCC-13, in the test with MCC-26, with MKL-1, in the test with MKL-2, in the test on UISO and with WaGa was “inactive” each time.

On to `NC1=N[C@@]2(c3cc(NC(=O)c4ccc(F)cn4)ccc3F)COC[C@@H]2CS1`, for which the max response with NIH3T3 [1] was 4.73%. In addition, the Potency result with MCC-13, with MCC-26 and with MKL-2 was “inactive” in each case. In addition, the Potency with MKL-1 was 10.5 µM (active).

Turning to `CC#CCn1c(N2CCC[C@@H](N)C2)nc2c1c(=O)n(Cc1nc(C)c3ccccc3n1)c(=O)n2C`, the result with NIH3T3 [1] and in the test with NIH3T3 [2] was inactive. The Potency entry in the test on MCC-13, with MCC-26, in the test on MKL-1, with MKL-2, with UISO and in the test on WaGa was “inactive” in each case.

For `O=C1NC(=O)C(c2ccccc2)(c2ccccc2)N1`, in the test on NIH3T3 [1], the max response was -3.65%. The Potency entry in the test with MCC-13, in the test with MCC-26, with MKL-1, with MKL-2, with UISO and in the test on WaGa was “inactive” in each case.
